This is a sample that favours compounds with a hit; in the whole collection about 0.5% have one here.
Tat transport: E. coli Tat transport inhibition. E. coli MC4100 TorA-mCherry Tat export, fluorescence. inhibition, % at 10 µM. 340,000 compounds, 0.036% hits. AID 488895;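 active = mean replicate inhibition at least 50% and at least half of replicates individually reaching 50%; inconclusive = only one of the two criteria met; inactive = neither criterion met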;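 also: exported cargo escapes ClpAP degradation while cytoplasmic cargo is degraded and loses fluorescence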
AddAB inh: less growth of phage-infected E. coli with AddAB; E. coli expressing H. pylori AddAB, absorbance growth; inhibition, % at 11.9 µM; 330,000 compounds, 0.29% hits; in the data active = inhibition above about 12%
E coli growth-1: E. coli growth inhibition | AID 1053175 | OD600 absorbance (concentration not given with the values) | 330,000 compounds, 0.21% hits | Escherichia coli growth, OD600, 23 h; active compounds read low;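 active = OD600 absorbance below the run mean of sample wells minus 3.6 SD, in any replicate, cut at about 0.56 in these data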
E coli growth-2: counter-screen for AddAB inhibitors: E. coli growth inhibition. AID 449728. E. coli V3065 growth, OD600 absorbance, 18 h. 330,000 compounds, 0.27% hits. inhibition, % at 11.9 µM;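 active = inhibition above the campaign's mean inhibition across all tested compounds plus 3 SD, cut at about 9.9% in these data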;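 also: uninfected addAB+ strain grown without phage in ampicillin broth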
phage Ecoli inh: E. coli growth loss with phage present. growth absorbance. inhibition, % at 11.9 µM. 360,000 compounds, 0.26% hits; in the data active = inhibition above about 11%
AddAB conf: confirmation screen: growth loss of phage-infected E. coli expressing H. pylori AddAB | shares compounds with AddAB inh | E. coli V3065 expressing H. pylori AddAB, T4 phage, OD; T4 phage with gene 2 nonsense mutations | inhibition, % at 11.9 µM | 880 compounds, 64% hits;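 active = mean inhibition above a set limit taken from the earlier primary screen, cut at about 13% in these data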;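 also: higher means less bacterial growth since AddAB block lets phage replicate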
RecBCD counter: AddAB counter-screen: growth loss of RecBCD+ E. coli infected with mutant T4 phage. shares compounds with AddAB inh. E. coli V66 + mutant T4 phage, OD growth. inhibition, % at 11.9 µM. 880 compounds, 73% hits;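 active = mean inhibition above the mean of solvent-only control wells plus 3 SD, cut at about 4% in these data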;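 also: optical density read after an 18 h incubation at 37 °C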
Bact viability: counter-screen for AddAB inhibitors: inhibitors of bacterial viability. shares compounds with AddAB inh. absorbance (AddAB counterscreen). inhibition, % at 11.9 µM. 880 compounds, 35% hits; in the data active = inhibition above about 25%
Each line names hits and unclear results; the compound was inactive in the other large screens (follow-up assays come after a bar, where shown).

COc1cccc(/C=N\NC(=O)c2ccc(Cn3cc(Br)c([N+](=O)[O-])n3)o2)c1O	AddAB inh 16, E coli growth-2 9.9 (no result: E coli growth-1) | AddAB conf 31 | RecBCD counter 7.1 | Bact viability inactive
CC1CCN(c2ccc(/C=N\Nc3nncn3N)cc2[N+](=O)[O-])CC1	AddAB inh 15 (no result: E coli growth-1) | AddAB conf inactive | RecBCD counter inactive | Bact viability inactive
CCC[C@@H](CN1CCC[C@H]1CN1C(N)=NC[C@@H]1Cc1ccccc1)N1C[C@@H]([C@H](C)CC)N(CCCC2CCCC2)C1=N	Tat transport 96, AddAB inh 26, E coli growth-2 22 (no result: E coli growth-1, phage Ecoli inh) | AddAB conf 14 | RecBCD counter 13 | Bact viability inactive
Oc1ccc(/C=N/NC(=S)Nc2cccnc2)c(O)c1	AddAB inh 16, E coli growth-2 11 (no result: E coli growth-1) | AddAB conf inactive | RecBCD counter 11 | Bact viability inactive
CCCCCNC(=O)c1cn(CC)c2cc(N3CCN(C)CC3)c(F)cc2c1=O	AddAB inh 92, E coli growth-1 0.047, E coli growth-2 90 | AddAB conf 100 | RecBCD counter 12 | Bact viability 96
c1ccc(-c2cccc(-c3ccccn3)n2)nc1	AddAB inh 33.7, E coli growth-2 34.8 (no result: phage Ecoli inh) | AddAB conf 45.8 | RecBCD counter 35.9 | Bact viability 30.1
Cc1ccc(OCC(=O)c2c[nH]c3ccccc23)c([N+](=O)[O-])n1	AddAB inh 23, E coli growth-2 20 | AddAB conf 46 | RecBCD counter 6.8 | Bact viability 42
NS(=O)(=O)c1ccc(N=Nc2ccc(O)c3ncccc23)cc1	none
CCOC(=O)C1C2COc3ccc(OC)cc3C2N2C(=O)c3ccc(F)cc3NC(=O)[C@@]12C (some centres not stated)	none (no result: Tat transport, AddAB inh, E coli growth-2, phage Ecoli inh)
CNC(=O)C(C)C1C[C@@]1(C)C(NC(=O)OCc1ccccc1)c1ccccc1 (some centres not stated)	none (no result: Tat transport, AddAB inh, E coli growth-2, phage Ecoli inh)
O=C(NN1C(=O)c2ccccc2NC1c1ccc([N+](=O)[O-])o1)c1ccc(Br)cc1 (configuration not stated)	none
O=C(O)c1nnn(-c2cc(C(F)(F)F)cc(C(F)(F)F)c2)c1-c1ccccc1	AddAB inh 19 | AddAB conf inactive | RecBCD counter inactive | Bact viability inactive
O=C(CN1CCN(S(=O)(=O)c2ccc(Br)cc2)CC1)NN=Cc1cccs1	none (no result: Tat transport, AddAB inh, E coli growth-2, phage Ecoli inh)
COc1ccc(-n2c(Cc3cccn3C)nnc2SCC(=O)Nc2ccccc2)cc1	none
O=c1[nH]cc(O)c(=O)[nH]1	none
COc1ccc(CNC(=O)C2CCN(S(=O)(=O)c3cccc4cccnc34)CC2)cc1	AddAB inh 14 | AddAB conf inactive | RecBCD counter inactive | Bact viability inactive
COc1ccccc1C(=O)NNC(=S)NC(=O)c1cccs1	none (no result: E coli growth-1)
[O-][n+]1cccc2c(Br)cc(Br)c(O)c21	AddAB inh 40, E coli growth-1 0.24, E coli growth-2 40, phage Ecoli inh 43 | AddAB conf 38 | RecBCD counter 47 | Bact viability 41
N#CCCn1cc(C=C2NC(=S)N(c3ccccc3)C2=O)c(-c2ccc(-c3ccccc3)cc2)n1	none (no result: Tat transport, AddAB inh, E coli growth-2, phage Ecoli inh)
Cc1ccc(C(=O)NC(=S)NNC(=O)COc2ccc([N+](=O)[O-])cc2)cc1	none
CC(=NNC(=O)c1nnn(-c2nonc2N)c1CN(C)C)c1ccco1	none (no result: Tat transport, AddAB inh, E coli growth-2, phage Ecoli inh)
COc1cccc(C(=O)ON=Cc2ccc(Sc3ccc(C)cc3)nc2)c1	none (no result: Tat transport, AddAB inh, E coli growth-2, phage Ecoli inh)
C=CCn1c(Sc2ncc([N+](=O)[O-])s2)n[nH]c1=O	AddAB inh 16.9, E coli growth-1 0.448 | AddAB conf 98.7 | RecBCD counter 11.8 | Bact viability inactive
CCc1nnc(NS(=O)(=O)c2ccc(N3C(=O)c4ccccc4C3=O)cc2)s1	none
CC(=O)NC1CCCN(O)C(=O)/C=C(\C)CCOC(=O)C(NC(C)=O)CCCN(O)C(=O)/C=C(\C)CCOC(=O)C(NC(C)=O)CCCN(O)C(=O)/C=C(\C)CCOC1=O (configuration not stated)	AddAB inh 21, E coli growth-2 16 (no result: Tat transport, E coli growth-1, phage Ecoli inh) | AddAB conf 14 | RecBCD counter 15 | Bact viability inactive
CCn1cc(C(=O)NC(C)C)c(=O)c2cc(F)c(N3CCN(C(=O)c4ccco4)CC3)cc21	AddAB inh 89, E coli growth-1 0.087, E coli growth-2 82 | AddAB conf 99 | RecBCD counter inactive | Bact viability 35

High-throughput results deposited in PubChem by several laboratories.
